Results from PubChem BioAssay (EPA / NIEHS).
Results filed as inconclusive are left out. Active and inactive are the calls of the source. Rule for the calls, unless noted: active = hit-call score of the fitted dose curve at least 0.9, where 1 is the maximum; inactive = score below 0.9.

Columns and labels:
[1] = ACEA_ER_80hr: ACEA Biosciences xCELLigence Real-Time Cell Analysis on Estrogen Receptor Agonism for Proliferation (AID 2282667; active = hit-call score of the fitted dose curve at least 0.9, where 1 is the maximum); conditions: T47D proliferation, impedance (xCELLigence), 80 h
Method in brief: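 Estrogen-driven proliferation is captured as electrode impedance in T47D cells 80 h after compound addition. Test articles ran at 8 concentrations, 1:4 dilutions from 100 uM final, in two replicate plates.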

[2] = ATG_CRE_CIS: Attagene CIS-FACTORIAL HepG2 Assay for human cAMP Responsive Element (CRE) binding protein 3 (AID 2282926); conditions: HepG2 CRE cis-reporter, Attagene multiplexed mRNA; actives raise or lower the signal
Method in brief: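 Transfected HepG2 were treated for 24 hours, then RNA was extracted and reporter cDNA amplified with sequence-specific primers. Labelled fragments were separated by capillary electrophoresis, and the CRE signal was fitted bidirectionally with DMSO as baseline.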

[3] = target: CCAAT/enhancer-binding protein beta (Homo sapiens) (UniProt P17676); test: ATG_C_EBP_CIS: Attagene CIS-FACTORIAL HepG2 Assay for human CCAAT/Enhancer Binding Protein (C/EBP) beta (AID 2282927); conditions: HepG2 Attagene cis-factorial transcription factor reporter; actives raise or lower the signal
Chain of CCAAT/enhancer-binding protein beta (Homo sapiens) (P17676 whole entry, looked up): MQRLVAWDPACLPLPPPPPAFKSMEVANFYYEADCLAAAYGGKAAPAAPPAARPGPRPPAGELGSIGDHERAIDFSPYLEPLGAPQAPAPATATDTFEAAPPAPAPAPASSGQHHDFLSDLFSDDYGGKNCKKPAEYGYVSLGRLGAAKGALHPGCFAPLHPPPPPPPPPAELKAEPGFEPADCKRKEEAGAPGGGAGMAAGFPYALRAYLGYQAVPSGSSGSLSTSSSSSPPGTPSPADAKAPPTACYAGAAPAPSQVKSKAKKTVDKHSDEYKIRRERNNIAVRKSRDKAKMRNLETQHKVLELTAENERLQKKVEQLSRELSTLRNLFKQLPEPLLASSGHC
Method in brief: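 RT-PCR/capillary electrophoresis fluorescence of reporter mRNA, 24 h post-dose, in HepG2 cells carrying transfected cis-promoter reporter units. Bidirectional curve fitting against DMSO baseline captures gain or loss of signal.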

[4] = ATG_CMV_CIS: Attagene CIS-FACTORIAL HepG2 Assay for human CMV (Internal Marker) (AID 2282928); conditions: HepG2 CMV promoter reporter, transcription factor profiling; actives raise or lower the signal;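 note: endpoint acts as a background internal control marker rather than a target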
Method in brief: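 After transient transfection of HepG2 with reporter transcription units driven by cis-regulatory promoters, cells receive test chemical for 24 h. Labeled reporter amplicons, digested with HpaI, are sized and quantified by capillary electrophoresis against DMSO.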

[5] = ATG_DR4_LXR_CIS: Attagene CIS-FACTORIAL HepG2 Assay for human Liver X Receptor (LXR), DR4 submotif (AID 2282929); conditions: HepG2 Attagene DR4 cis-reporter, mRNA transcription; actives raise or lower the signal
Method in brief: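 HepG2 cells transiently transfected with cis-promoter-driven multiplexed reporter units (DR4 element) were dosed for 24 h. Reporter mRNA was quantified by RT-PCR, fluorescent primer extension, HpaI digestion and capillary electrophoresis; bidirectional fitting versus DMSO baseline.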

[6] = target: Aryl hydrocarbon receptor (Homo sapiens) (UniProt P35869); test: ATG_Ahr_CIS: Attagene CIS-FACTORIAL HepG2 Assay for human Aryl Hydrocarbon Receptor (Ahr) (AID 2282930); conditions: HepG2 AhR cis-factorial reporter transcription; actives raise or lower the signal
Chain of Aryl hydrocarbon receptor (Homo sapiens) (P35869 whole entry, looked up): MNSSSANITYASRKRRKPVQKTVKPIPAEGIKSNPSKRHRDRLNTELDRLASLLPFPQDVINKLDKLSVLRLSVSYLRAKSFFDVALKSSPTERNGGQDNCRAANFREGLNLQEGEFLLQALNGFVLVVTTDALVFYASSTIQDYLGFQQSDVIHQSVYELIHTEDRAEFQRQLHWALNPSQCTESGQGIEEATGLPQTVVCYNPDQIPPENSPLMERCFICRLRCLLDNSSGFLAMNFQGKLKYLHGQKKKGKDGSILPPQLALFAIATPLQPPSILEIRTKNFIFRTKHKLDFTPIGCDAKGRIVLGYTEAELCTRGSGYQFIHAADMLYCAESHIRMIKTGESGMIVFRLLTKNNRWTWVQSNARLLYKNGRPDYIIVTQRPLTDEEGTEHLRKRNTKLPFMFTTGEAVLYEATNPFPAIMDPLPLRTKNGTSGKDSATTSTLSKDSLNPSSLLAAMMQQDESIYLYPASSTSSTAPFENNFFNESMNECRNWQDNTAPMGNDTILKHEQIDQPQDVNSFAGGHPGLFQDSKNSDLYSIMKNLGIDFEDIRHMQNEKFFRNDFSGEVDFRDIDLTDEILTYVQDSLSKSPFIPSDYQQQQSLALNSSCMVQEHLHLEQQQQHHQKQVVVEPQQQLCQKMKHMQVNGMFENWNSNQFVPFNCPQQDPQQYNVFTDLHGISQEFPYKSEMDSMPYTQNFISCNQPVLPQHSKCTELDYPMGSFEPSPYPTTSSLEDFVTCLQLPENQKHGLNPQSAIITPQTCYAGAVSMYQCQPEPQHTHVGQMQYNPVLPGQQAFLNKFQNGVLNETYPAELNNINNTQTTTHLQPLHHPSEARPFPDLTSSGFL
Method in brief: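 HepG2 cells transiently transfected with cis-element-driven multiplexed reporter transcription units; endogenous transcription factor activity measured as reporter mRNA 24 h after dosing. RT-PCR, 6-FAM labelling, HpaI digestion, capillary electrophoresis; bidirectional fitting versus DMSO baseline.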

[7] = ATG_AP_1_CIS: Attagene CIS-FACTORIAL HepG2 Assay for human Activator Protein 1 (AP-1) (AID 2282931); conditions: HepG2 Attagene cis-factorial AP-1 reporter mRNA; actives raise or lower the signal
Method in brief: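 HepG2 cells transiently transfected with cis-element-driven multiplex reporter units; 24 h compound exposure. Reporter mRNA quantified by RT-PCR, FAM-labelled fragments resolved by capillary electrophoresis; bidirectional fit versus DMSO baseline.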

[8] = ATG_AP_2_CIS: Attagene CIS-FACTORIAL HepG2 Assay for human Activator Protein 2 (AP-2) (AID 2282932); conditions: HepG2 AP-2 cis-reporter, Attagene transcription factor profiling; actives raise or lower the signal
Method in brief: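 HepG2 cells were transiently transfected with multiple cis-promoter reporter transcription units and dosed for 24 h. Reporter mRNA was measured by RT-PCR with capillary electrophoresis fluorescence; bidirectional fits relative to DMSO baseline.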

[9] = ATG_BRE_CIS: Attagene CIS-FACTORIAL HepG2 Assay for human Bone Morphogenetic Protein (BMP) Response Element (BRE) (AID 2282933); conditions: HepG2 BMP response element reporter, Attagene transcription factor profiling; actives raise or lower the signal
Method in brief: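 After a 24 h chemical treatment, transiently transfected HepG2 cells were lysed for RNA; reporter transcripts were quantified by fluorescent RT-PCR and capillary electrophoresis, normalised to DMSO.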

[10] = target: Retinoic acid receptor alpha (Homo sapiens) (UniProt P10276); test: ATG_DR5_RAR_CIS: Attagene CIS-FACTORIAL HepG2 Assay for human Retinoic Acid Receptor Alpha (RARE), DR5 submotif (AID 2282934); conditions: HepG2 Attagene cis-factorial RARE DR5 reporter, mRNA; actives raise or lower the signal;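 for AC50: reporter responds to endogenous RAR alpha beta and gamma in HepG2 not RARA alone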
Chain of Retinoic acid receptor alpha (Homo sapiens) (P10276 whole entry, looked up): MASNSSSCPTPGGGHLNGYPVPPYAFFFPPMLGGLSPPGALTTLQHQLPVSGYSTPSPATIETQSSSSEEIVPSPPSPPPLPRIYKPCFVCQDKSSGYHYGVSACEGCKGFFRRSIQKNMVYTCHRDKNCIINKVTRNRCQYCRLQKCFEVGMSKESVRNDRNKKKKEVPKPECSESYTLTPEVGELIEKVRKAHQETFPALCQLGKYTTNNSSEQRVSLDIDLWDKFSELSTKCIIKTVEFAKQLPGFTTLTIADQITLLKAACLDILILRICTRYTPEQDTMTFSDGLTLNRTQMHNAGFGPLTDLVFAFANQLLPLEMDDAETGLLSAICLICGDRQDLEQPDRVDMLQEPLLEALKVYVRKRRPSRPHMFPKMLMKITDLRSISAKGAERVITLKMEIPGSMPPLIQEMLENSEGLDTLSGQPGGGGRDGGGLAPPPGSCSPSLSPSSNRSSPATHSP
Method in brief: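 HepG2 cells transiently transfected with multiplexed reporter units under cis (DR5 RARE) promoters, so endogenous transcription factor activity is measured. After 24 h compound exposure, reporter mRNA is quantified by RT-PCR with fluorescent labelling and capillary electrophoresis; bidirectional fitting versus DMSO.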

[11] = target: Transcription factor E2F1 (Homo sapiens) (UniProt Q01094); test: ATG_E2F_CIS: Attagene CIS-FACTORIAL HepG2 Assay for human E2F Transcription Factor 1 (AID 2282935); conditions: HepG2 Attagene cis-reporter, E2F reporter RNA transcripts; actives raise or lower the signal
Chain of Transcription factor E2F1 (Homo sapiens) (Q01094 whole entry, looked up): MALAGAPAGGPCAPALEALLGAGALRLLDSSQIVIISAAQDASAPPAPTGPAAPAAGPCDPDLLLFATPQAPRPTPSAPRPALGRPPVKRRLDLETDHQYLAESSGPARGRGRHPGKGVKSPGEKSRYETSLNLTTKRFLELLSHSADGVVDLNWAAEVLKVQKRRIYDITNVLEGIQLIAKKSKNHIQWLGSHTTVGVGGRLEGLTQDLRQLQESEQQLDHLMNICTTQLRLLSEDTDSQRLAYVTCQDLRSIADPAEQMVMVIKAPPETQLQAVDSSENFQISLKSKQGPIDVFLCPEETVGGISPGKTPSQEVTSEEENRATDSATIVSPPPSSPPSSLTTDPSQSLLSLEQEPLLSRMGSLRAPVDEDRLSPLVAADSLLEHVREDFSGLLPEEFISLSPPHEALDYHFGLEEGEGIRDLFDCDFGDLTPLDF
Method in brief: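 HepG2 cells transiently transfected with multiplexed cis-element reporter units, dosed for 24 h. Reporter mRNA measured by RT-PCR, 6-FAM primer-extension labeling, HpaI digestion and capillary electrophoresis; bidirectional fit versus DMSO baseline.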

[12] = ATG_E_Box_CIS: Attagene CIS-FACTORIAL HepG2 Assay for human Enhancer Box (E-box) (AID 2282936); conditions: HepG2 E-box cis-reporter transcription, actives raise or lower the signal
Method in brief: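 HepG2 cells transiently transfected with multiplexed cis-element reporter units sensing endogenous transcription factor activity; 24 h compound exposure. Reporter mRNA measured by RT-PCR, 6-FAM primer extension, HpaI digestion and capillary electrophoresis; bidirectional fit versus DMSO.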

[13] = ATG_M_61_CIS: Attagene CIS-FACTORIAL HepG2 Assay for M61 Transcription Factor (Internal Marker) (AID 2282937); conditions: HepG2 Attagene CIS-FACTORIAL M61 internal marker reporter; actives raise or lower the signal
Method in brief: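 HepG2 cells transiently transfected with cis-element-driven multiple reporter transcription units, dosed for 24 h. Reporter mRNA measured by RT-PCR, 6-FAM primer-extension labelling, HpaI digestion and capillary electrophoresis; bidirectional fit versus DMSO baseline.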

[14] = ATG_M_19_CIS: Attagene CIS-FACTORIAL HepG2 Assay for M19 Transcription Factor (Internal Marker) (AID 2282939); conditions: HepG2 Attagene CIS-FACTORIAL M19 internal marker reporter; actives raise or lower the signal
Method in brief: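 In this multiplexed cell assay, transiently transfected HepG2 reporter units report endogenous transcription-factor activity; after 24 hours of treatment, labelled reporter cDNA fragments are quantified by capillary electrophoresis and fitted bidirectionally against DMSO.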

[15] = ATG_ERE_CIS: Attagene CIS-FACTORIAL HepG2 Assay for Estrogen Response Element (ERE) (AID 2282940); conditions: HepG2 ERE cis-reporter, Attagene RNA transcript; actives raise or lower the signal
Method in brief: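 Measuring endogenous transcription factor output, the assay doses transfected HepG2 cells for 24 hours and quantifies reporter transcripts by fluorescent RT-PCR and capillary electrophoresis, with DMSO as baseline.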

[16] = ATG_Ets_CIS: Attagene CIS-FACTORIAL HepG2 Assay for human Erythroblast Transformation Specific (ETS) (AID 2282941); conditions: HepG2 ETS cis-reporter transcription, actives raise or lower the signal
Method in brief: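 Human HepG2 hepatoma cells were transiently transfected with promoter-driven reporter constructs and treated for 24 hours. Reporter transcripts were quantified by RT-PCR with fluorescent primer extension; bidirectional curve fitting used DMSO as reference.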

[17] = target: Hepatocyte nuclear factor 3-beta (Homo sapiens) (UniProt Q9Y261); test: ATG_FoxA2_CIS: Attagene CIS-FACTORIAL HepG2 Assay for human Forkhead box A2 (FOXA2) (AID 2282942); conditions: HepG2 cis-reporter transcription factor activity, 24 h; actives raise or lower the signal
Chain of Hepatocyte nuclear factor 3-beta (Homo sapiens) (Q9Y261 whole entry, looked up): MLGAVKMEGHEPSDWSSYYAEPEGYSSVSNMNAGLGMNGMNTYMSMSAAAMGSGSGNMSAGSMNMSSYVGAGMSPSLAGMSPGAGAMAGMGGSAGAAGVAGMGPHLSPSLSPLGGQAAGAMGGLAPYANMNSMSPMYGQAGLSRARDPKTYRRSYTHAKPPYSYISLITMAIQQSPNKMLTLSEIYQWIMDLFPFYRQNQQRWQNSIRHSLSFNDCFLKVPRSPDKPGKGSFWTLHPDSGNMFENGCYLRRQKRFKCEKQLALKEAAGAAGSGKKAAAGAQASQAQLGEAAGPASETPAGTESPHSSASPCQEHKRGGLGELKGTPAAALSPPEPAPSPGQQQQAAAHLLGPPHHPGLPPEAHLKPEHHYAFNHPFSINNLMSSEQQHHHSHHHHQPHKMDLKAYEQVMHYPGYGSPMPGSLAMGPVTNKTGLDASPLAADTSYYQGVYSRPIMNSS
Method in brief: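 HepG2 cells transiently transfected with multiple cis-regulated reporter transcription units, dosed for 24 h. Reporter mRNA measured by RT-PCR, 6-FAM labelling, HpaI digestion and capillary electrophoresis; bidirectional fitting against DMSO baseline.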

[18] = ATG_FoxO_CIS: Attagene CIS-FACTORIAL HepG2 Assay for human Forkhead box O (FoxO) (AID 2282943); conditions: HepG2 Attagene cis-reporter, FoxO element, mRNA; actives raise or lower the signal
Method in brief: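 HepG2 cells transiently transfected with cis-promoter-driven multiple reporter transcription units; 24 h after chemical dosing, reporter mRNA quantified by RT-PCR, fluorescent primer extension, HpaI digestion and capillary electrophoresis. Bidirectional fitting versus DMSO baseline.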

[19] = ATG_GATA_CIS: Attagene CIS-FACTORIAL HepG2 Assay for human GATA Binding Protein (AID 2282944); conditions: HepG2 GATA cis-element reporter, Attagene multiplex mRNA; actives raise or lower the signal
Method in brief: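 Measures endogenous transcription factor-driven reporter mRNA in HepG2 cells transiently carrying cis-regulated constructs. 24 h dosing; RNA via oligo(dT) reverse transcription, PCR, HpaI digestion, capillary electrophoresis; fitted relative to DMSO.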

[20] = ATG_EGR_CIS: Attagene CIS-FACTORIAL HepG2 Assay for human Early Growth Response 1 (EGR1) (AID 2282938); conditions: HepG2 Attagene CIS-FACTORIAL EGR reporter mRNA; actives raise or lower the signal
Method in brief: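 HepG2 cells transiently transfected with cis-promoter-driven multiplexed reporter transcription units; reporter mRNA measured 24 h after compound dosing by RT-PCR, 6-FAM primer extension, HpaI digestion and capillary electrophoresis. Bidirectional fit versus DMSO baseline.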

Measured: AC50

C[Si](C)O[Si](C)C
not listed: [20]
inactive: all other assays above

Nc1cccnc1N
active: [5] 53.5 µM | [6] 27.4 µM | [7] 16.7 µM | [10] 65.8 µM
not listed: [17]
inactive: all other assays above

Cc1cc(=O)[nH]c(C(C)C)n1
inactive: all assays above

CSc1ccc(Cl)cc1
not listed: [20]
inactive: all other assays above

O=S(=O)(OCC(F)(F)F)C(F)(F)C(F)(F)C(F)(F)C(F)(F)F
active: [4] 42.3 µM | [5] 104 µM | [7] 48.1 µM | [9] 58.2 µM | [10] 17.6 µM
not listed: [17] | [20]
inactive: all other assays above

FC(F)(F)C(F)(F)C(F)(F)C(F)(F)C(F)(F)C(F)(F)C(F)(F)CCI
not listed: [17]
inactive: all other assays above

CCOCN(C(=O)CS(=O)(=O)O)c1c(C)cccc1CC
not listed: [20]
inactive: all other assays above

OC(O)C(F)(F)C(F)(F)F
active: [4] 117 µM | [5] 150 µM | [7] 96 µM
inactive: all other assays above

NCC(F)(F)C(F)(F)C(F)(F)C(F)(F)C(F)(F)C(F)(F)F
inactive: all assays above

NCC(F)(F)C(F)(F)C(F)(F)C(F)(F)C(F)(F)C(F)(F)C(F)(F)C(F)(F)F
inactive: all assays above

Brc1ccccn1
inactive: all assays above

Cc1cccc(C)n1
not listed: [17]
inactive: all other assays above

O=C(Cl)c1ccc(Cl)cc1Cl
not listed: [17]
inactive: all other assays above

OCCCC(F)(F)C(F)(F)C(F)(F)C(F)(F)C(F)(F)C(F)(F)C(F)(F)C(F)(F)F
active: [1] 21 µM | [9] 64.3 µM | [10] 22 µM
not listed: [20]
inactive: all other assays above
